The source made the active and inactive calls.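 Rule for the calls, unless noted: active = fluorescence slope after compound addition differing from the mean of all screened samples at 99.7% confidence, in either direction; inactive = the rest.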

These results are taken from PubChem BioAssay.

Test [1] is described as follows: inhibitors of TNFa-induced NFkB p65 translocation, primary screen, imaging, HUVEC, MLSMR starter and 10KST1 sets (AID 438;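 active = inhibition above 20% together with a positive visual image hit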;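 note: compound added about 3h40 before a 20 min TNFalpha stimulation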;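 for inhibition: signal is the nuclear over cytoplasmic p65 intensity ratio per well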). Conditions: HUVEC TNFa-induced p65 nuclear translocation; cell count: measured here: nuclei count (cytotoxicity indicator), at 2.08 µM; inhibition: at 2 µM, stronger effect = higher value, 0% TNFa-plus-vehicle, 100% no-TNFa wells.
Test [2] in a line: reduction of polyQ htt aggregates in cells – imaging, exon1htt(103Q)mCFP cells, high-content imaging, primary screen (AID 483;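 active = visual image review flags a hit and inhibition of aggregation exceeds 20%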;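 note: compound exposure lasted 3 days before fixation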;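 for nuclei count: percent of the per-plate median nuclei count of sample wells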). Conditions: exon1htt(103Q)mCFP cell line, aggregate imaging, at 2 µM; inhibition of aggregation: stronger effect = higher value; nuclei count: measured here: cell count, toxicity.
Test [3] can be described thus: endothelial E-selectin expression blockers – imaging, HUVEC, immunofluorescence, MLSMR starter and 10KST1 sets, primary screen (AID 487;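 active = visually confirmed hit in the image check and inhibition above 20%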;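 for inhibition: signal is fraction of cell area covered by stained E-selectin grains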;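 for nuclei count: 100% = median nuclei count of all wells on the same plate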). Conditions: HUVEC TNFalpha-induced E-selectin immunofluorescence imaging, at 2 µM; inhibition: stronger effect = higher value; nuclei count: measured here: cell number, toxicity.
For test [4], the target named is Voltage-gated potassium channel subunit beta-2 (Rattus norvegicus) (UniProt P62483). Nature of the test: inhibitors of rat Kvbeta2 reductase activity – biochemical, NADPH fluorescence, primary screen (AID 622;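 active = fluorescence slope higher than the sample average by over 3 SD, cut at about -0.22 in these data, passing the limit was not always enough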;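 note: slope of raw intensity against log time taken from 70 to 1610 s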). Conditions: recombinant KvBeta, 4-cyanobenzaldehyde reduction, at 10 µM, stronger effect = higher value.
Sequence of Voltage-gated potassium channel subunit beta-2 (Rattus norvegicus) (P62483 whole entry, looked up): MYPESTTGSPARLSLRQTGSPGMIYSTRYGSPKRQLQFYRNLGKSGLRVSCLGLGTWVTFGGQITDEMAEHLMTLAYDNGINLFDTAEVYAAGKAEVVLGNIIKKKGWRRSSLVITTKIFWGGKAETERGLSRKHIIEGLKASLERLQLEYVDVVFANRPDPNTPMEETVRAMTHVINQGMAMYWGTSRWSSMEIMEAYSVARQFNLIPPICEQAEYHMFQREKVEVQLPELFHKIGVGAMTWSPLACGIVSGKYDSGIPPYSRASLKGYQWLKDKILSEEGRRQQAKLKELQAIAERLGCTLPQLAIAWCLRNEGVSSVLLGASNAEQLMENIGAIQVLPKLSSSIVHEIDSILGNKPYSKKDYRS
Test [5] has the same target. Kind of test: enhancers of rat Kvbeta2 NADPH turnover – biochemical, NADPH fluorescence, primary screen (AID 623;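 active = NADPH fluorescence slope more negative than the mean of all samples by about 3 SD, 99.7% confidence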;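 note: fluorescence intensity change per second fitted from 20 to 320 s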). Conditions: Recombinant KvBeta, NADPH fluorescence decrease slope, 10 min; at 10 µM; stronger effect = lower value.
For test [6], the target named is Alpha-2C adrenergic receptor (Homo sapiens) (UniProt P18825). Kind of test: compounds altering alpha2C-coupled GIRK flux – cell-based, HEK293 alpha2C/GIRK1/2, thallium flux, primary screen (AID 624).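 Note: slope of fluorescence ratio to pre-addition baseline per second over 15 to 24 s.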 Conditions: thallium flux BTC fluorescence, at 10 µM, actives lie on both sides.
Sequence of Alpha-2C adrenergic receptor (Homo sapiens) (P18825 whole entry, looked up): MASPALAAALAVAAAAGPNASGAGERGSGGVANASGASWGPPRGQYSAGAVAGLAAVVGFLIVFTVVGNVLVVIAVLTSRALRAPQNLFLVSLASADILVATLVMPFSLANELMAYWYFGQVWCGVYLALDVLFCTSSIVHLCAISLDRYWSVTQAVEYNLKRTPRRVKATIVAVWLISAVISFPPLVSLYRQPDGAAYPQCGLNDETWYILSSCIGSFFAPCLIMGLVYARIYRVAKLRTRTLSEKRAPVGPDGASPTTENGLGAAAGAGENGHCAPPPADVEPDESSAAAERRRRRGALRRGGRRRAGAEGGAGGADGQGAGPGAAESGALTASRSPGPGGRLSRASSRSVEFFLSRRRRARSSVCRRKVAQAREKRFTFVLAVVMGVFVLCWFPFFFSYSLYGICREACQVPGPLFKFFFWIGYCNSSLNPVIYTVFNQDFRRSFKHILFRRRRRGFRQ
Test [7] is described as follows: blockers of RIG-like receptor reporter activation – cell-based, Sendai virus stimulus, luciferase, 10K MLSCN set, TLR/RLR signaling modifier project, primary screen (AID 602276;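 active = inhibition at or above 50% at 10 µM; inactive = inhibition below 50%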;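 note: firefly luciferase from ISG56 promoter only with Renilla not read in this screen; 0% = Sendai virus plus DMSO and 100% = medium plus DMSO without virus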). Conditions: HEK293 RL24 IRF3 luciferase reporter, at 10 µM, stronger effect = higher value.
Test [8] can be described thus: TLR3 IRF3 reporter activation blockers – cell-based, poly I:C stimulus, luciferase, 10K MLSCN set, primary screen (AID 602277;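 active = inhibition of the reporter signal at or above 50%; inactive = inhibition below 50%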). Conditions: HEK293-TLR3 RL24 IRF3 luciferase reporter, at 10 µM, stronger effect = higher value.

As for `CCCc1cc(C(=O)Nc2sc3c(c2C#N)CCC3)no1`, in test [1], the cell count was 633. For the same compound, the inhibition (usually the drop in the measured response relative to a control, in per cent) was -2.9% (inactive) in test [1], -34.8% (inactive) in test [3], 7.08% (inactive) in test [7] and 10.9% (inactive) in test [8]. Further, the inhibition of aggregation in test [2] is 11.9% (inactive). Further, the results for the nuclei count in test [2] and in test [3] were 95.8% and 116%, respectively. Moreover, in test [4], the fluorescence slope was -0.568 (inactive). For the same compound, in test [5], the NADPH fluorescence slope is -2.8e-05 (inactive). For the same compound, the slope in test [6] was 0.00643 (inactive).

For the compound `O=C(NC12CC3CC(CC(C3)C1)C2)N1CCN(C(=O)C2CCCO2)CC1` (stereo not given), in test [1], the cell count was 434. Moreover, the inhibition in test [1] is -10.3% (inactive); in test [3], -186% (inactive); in test [7], 18% (inactive); in test [8] it was 11.1% (inactive). The inhibition of aggregation in test [2] is -18.6% (inactive). Further, the nuclei count in test [2] was 100%; in test [3] it was 0.2%. Besides, in test [4], the fluorescence slope is -0.392 (inactive). Besides, the NADPH fluorescence slope in test [5] is -7.1e-05 (inactive). Besides, the slope in test [6] is 0.00603 (inactive).

For the compound `CCOC(=O)C1CCCN(C(=O)c2cn(C)c(=O)c3cc(OC)c(OC)cc23)C1` (stereo not given), the cell count in test [1] came out at 746. The inhibition in test [1] was -16.1% (inactive); in test [3], 0.3% (inactive); in test [7], 6.66% (inactive); in test [8], 15.1% (inactive). In addition, the inhibition of aggregation in test [2] was -3.6% (inactive). Also, the nuclei count in test [2] and in test [3] was 110% throughout. In test [4], the fluorescence slope is -0.468 (inactive). Moreover, in test [5], the NADPH fluorescence slope was -1e-06 (inactive). Moreover, in test [6], the slope was 0.00726 (inactive).

On to `COc1ccc2[nH]c(=O)c(CN(CC3CCCO3)C(=O)Nc3ccc(F)cc3)cc2c1` (stereo not given), for which, in test [1], the cell count was determined as 621. Also, the inhibition in test [1] was 3% (inactive); in test [3], -38.1% (inactive); in test [7], -18.3% (inactive); in test [8] it was -13.3% (inactive). In addition, the inhibition of aggregation in test [2] is 12.1% (inactive). The nuclei count in test [2] was found to be 95.3%; in test [3] it was 114%. The fluorescence slope in test [4] was -0.512 (inactive). In addition, in test [5], the NADPH fluorescence slope was 7.8e-06 (inactive). In addition, in test [6], the slope was 0.00737 (inactive).

As for `Cc1cc(NC(=O)CCC(=O)N(CC(=O)NC2CCCC2)Cc2ccc(F)cc2)no1`, the cell count in test [1] was 402. The inhibition in test [1] is 0.8% (inactive); in test [3] it was -48.3% (inactive); in test [7] it was 14.9% (inactive); in test [8], 13.1% (inactive). Moreover, the inhibition of aggregation in test [2] is -35.1% (inactive). Also, the nuclei count was 103% in test [2] and 122% in test [3]. In addition, the fluorescence slope in test [4] is -0.421 (inactive). The NADPH fluorescence slope in test [5] was -3.6e-05 (inactive). Besides, the slope in test [6] is 0.00498 (inactive).

Consider `CCOC(=O)CNC(=O)CSc1nnnn1-c1cc(C)ccc1C`, for which the cell count in test [1] was 355. Moreover, the inhibition was -3.6% (inactive) in test [1], 51.5% (inactive) in test [3], 4.69% (inactive) in test [7] and 10.9% (inactive) in test [8]. Moreover, in test [2], the inhibition of aggregation is 14.6% (inactive). In addition, the nuclei count in test [2] is 89.4%; in test [3], 82%. In addition, the fluorescence slope in test [4] is -0.533 (inactive). Also, the NADPH fluorescence slope in test [5] is 3e-05 (inactive). Besides, the slope in test [6] is 0.00704 (inactive).

For `O=C(NCc1cccs1)C1CCN(S(=O)(=O)c2cccs2)CC1`, the cell count in test [1] stood at 353. The inhibition in test [1] is 4.5% (inactive); in test [3], -13.4% (inactive); in test [7], 7.22% (inactive); in test [8], 15% (inactive). Also, in test [2], the inhibition of aggregation is 0.9% (inactive). Besides, the nuclei count in test [2] is 99.2%; in test [3], 120%. For the same compound, in test [4], the fluorescence slope is -0.619 (inactive). In test [5], the NADPH fluorescence slope was -1.4e-05 (inactive). The slope in test [6] is 0.00617 (inactive).

Take `CCOC(=O)C1=C(C)N=c2s/c(=C\c3cccn3C)c(=O)n2C1c1cccc(OC)c1OC` (stereo not given): the cell count in test [1] amounted to 342. In addition, the inhibition was 4.5% (inactive) in test [1], -38% (inactive) in test [3], 15.4% (inactive) in test [7] and 25.1% (inactive) in test [8]. For the same compound, the inhibition of aggregation in test [2] was 0.2% (inactive). Further, the nuclei count in test [2] came out at 98.8%; in test [3] it was 102%. Moreover, the fluorescence slope in test [4] was -0.419 (inactive). The NADPH fluorescence slope in test [5] is -8.6e-05 (inactive). The slope in test [6] is 0.0038 (inactive).

Regarding `O=S1(=O)C=C(Sc2nc3ccccc3s2)c2ccccc21`, the cell count in test [1] stood at 581. In addition, the inhibition in test [1] was -2.6% (inactive); in test [3], 121% (active); in test [7], 16.3% (inactive); in test [8], 84.8% (active). Also, the inhibition of aggregation in test [2] was -17.5% (inactive). In addition, the figures for the nuclei count in test [2] and in test [3] were 67.1% and 72.2%, respectively. Besides, the fluorescence slope in test [4] was -0.474 (inactive). Further, the NADPH fluorescence slope in test [5] was 5.2e-06 (inactive). Further, the slope in test [6] is 0.00662 (inactive).

Take `COc1cccc(NC(=O)COC(=O)c2ccco2)c1`: in test [1], the cell count is 393. Also, the inhibition is -4% (inactive) in test [1], -0.6% (inactive) in test [3], 13.4% (inactive) in test [7] and 20.6% (inactive) in test [8]. Besides, the inhibition of aggregation in test [2] was -17.7% (inactive). For the same compound, the nuclei count in test [2] was 92.3%; in test [3] it was 122%. In addition, the fluorescence slope in test [4] is -0.47 (inactive). Further, in test [5], the NADPH fluorescence slope is 7.3e-06 (inactive). Moreover, the slope in test [6] is 0.00724 (inactive).
